Bioassay records as filed in PubChem.
Most compounds without a hit are left out; they make up all but 0.52% or so of the library.
Tb PGK inh: qHTS Assay to Find Inhibitors of Phosphoglycerate Kinase | Potency, µM (series often up to 57.5 µM), inactives show at the highest dose activity change, negative = inhibition, usual class: inhibitors | Phosphoglycerate kinase, glycosomal (Trypanosoma brucei brucei), P07378 | PGK/GAPDH coupled, Kinase-Glo luminescence, 60 min | 0.043% of 380,000 active; further: nearly all actives have a fitted effect of over 60% in size
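Recombinant glycosomal PGK reaction used 1,3-bisphosphoglycerate generated in-well by GAPDH (100nM final) in 100mM TEA pH 7.6, 5mM MgCl2, 0.01% Tween-20. After 60 minutes at room temperature, ATP was read by Kinase-Glo Plus luminescence end-point.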
Tb PFK inh: qHTS Assay to Find Inhibitors of T. brucei phosphofructokinase; ATP-dependent 6-phosphofructokinase (Trypanosoma brucei brucei), O15648; T. brucei PFK, ADP-Glo luminescence; Potency, µM (titrated, usually from 57.5 µM), inactives show at the top dose activity, negative = inhibition, usual class: inhibitors; 0.17% of 330,000 active; AID 485367, 2010;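 further: 0% = uninhibited 1x PFK enzyme wells and -100% = no-enzyme wells; nearly all actives have a fitted effect of over 60% in size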
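Compounds were pin-transferred as a titration series up to 57 uM into substrate buffer (0.5 mM F6P, 0.1 mM ATP, pH 8.0), then 1.25 nM PFK was added and reactions ran 45 min before ADP-Glo detection.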
USP2a block: qHTS Assay for Inhibitors of Ubiquitin-specific Protease USP2a Using CHOP2 as the Reporter. 0.01% of 330,000 active. USP2 core, Ub-CHOP2 coupled fluorogenic reporter, 485/531. Potency, µM (titrated, usually from 38.3 µM), for the others: at the highest dose activity change, negative = inhibition, actives largely listed as inhibitors;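 further: plate controls were DMSO wells for no effect and full inhibition by NEM control for full effect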
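USP2 core (10nM final) preincubated 30min RT with compound in 20mM Tris-HCl pH 8.0, 2mM CaCl2, 2mM beta-mercaptoethanol, 0.05% CHAPS; 25nM Ub-CHOP2 plus 25nM reporter substrate added, fluorescence (Ex485/Em531) read after 60min.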
GLS inh: qHTS for Inhibitors of Glutaminase (GLS); Potency, µM (series often up to 45.5 µM), for the others: at the highest dose activity change, negative = inhibition, most hits filed as inhibitors; 0.21% of 410,000 active; AID 624170, 2012; GLS enzymatic activity, qHTS titration; Glutaminase kidney isoform, mitochondrial (Homo sapiens), O94925
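hKGA; 45 mM KH2PO4 pH 8.2 + 0.02% Tween-20; cpd via pin tool; 1 mM Gln soln; GluOx/HRP/Amplex Red; RT 30 min; fluor. t0 & final.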
GCN5L2 inh: qHTS Assay for Inhibitors of GCN5L2. 0.21% of 390,000 active. Histone acetyltransferase KAT2A (Homo sapiens), Q92830. Potency, µM (doses to about 58.9 µM), for inactives: at the highest dose activity change, negative = inhibition, actives largely listed as inhibitors. GCN5L2 HAT assay, ThioGlo1 CoA-SH fluorescence
Target sequence (Q92830 whole entry, looked up): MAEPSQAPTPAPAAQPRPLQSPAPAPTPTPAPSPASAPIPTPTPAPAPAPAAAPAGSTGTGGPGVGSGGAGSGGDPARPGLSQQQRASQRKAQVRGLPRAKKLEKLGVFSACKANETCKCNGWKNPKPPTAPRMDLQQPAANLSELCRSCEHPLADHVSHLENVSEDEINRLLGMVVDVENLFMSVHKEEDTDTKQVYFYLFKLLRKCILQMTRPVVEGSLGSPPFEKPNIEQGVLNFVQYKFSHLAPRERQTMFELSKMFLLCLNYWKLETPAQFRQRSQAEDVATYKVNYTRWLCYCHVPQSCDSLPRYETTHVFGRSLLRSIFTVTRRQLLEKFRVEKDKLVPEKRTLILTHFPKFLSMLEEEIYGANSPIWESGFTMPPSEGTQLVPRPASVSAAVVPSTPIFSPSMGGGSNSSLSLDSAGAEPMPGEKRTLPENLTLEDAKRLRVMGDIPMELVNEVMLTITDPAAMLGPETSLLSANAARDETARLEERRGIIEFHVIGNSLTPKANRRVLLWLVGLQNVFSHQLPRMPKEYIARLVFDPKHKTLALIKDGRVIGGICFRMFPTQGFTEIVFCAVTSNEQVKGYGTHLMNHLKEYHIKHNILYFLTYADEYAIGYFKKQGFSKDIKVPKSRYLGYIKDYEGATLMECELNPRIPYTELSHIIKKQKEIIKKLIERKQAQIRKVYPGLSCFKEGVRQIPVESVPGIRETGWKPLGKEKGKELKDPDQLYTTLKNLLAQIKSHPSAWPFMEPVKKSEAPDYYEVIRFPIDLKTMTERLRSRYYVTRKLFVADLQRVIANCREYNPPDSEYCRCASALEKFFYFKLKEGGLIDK
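Compounds, pin-transferred from DMSO stocks, meet 20nM GCN5L2 for 15 min before the reaction begins with H3(1-25) peptide (75uM) and acetyl-CoA (70uM). Thiol-reactive ThioGlo1 reports CoA release over 20 min at room temperature.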
The depositor's hits bear a star; ! = not active in a repeat; [ ] = remark or other dose. The call rests on the fitted dose curve; in most records, active means well fitted curve in the direction sought with a large enough effect; inconclusive means small, poorly fitted or top-dose-only effect, or another doubt; inactive means no such curve, though single readings can be large; an effect the other way counts as inactive or inconclusive. Unless noted, on the % scale 0 is the no-effect control and ±100 the full control effect; potency means the concentration at half of the fitted maximal effect.

`Cc1ccn2c(NC3CCCC3)c(-c3ccsc3)nc2c1` gave Tb PGK inh -1%, Tb PFK inh 0%, USP2a block 3%, GLS inh 7.1µM* and GCN5L2 inh -3%.
CC(C)=CCc1c2c(c(O)c3c(=O)c(O)c(-c4ccccc4)oc13)C=CC(C)(C)O2 was read as GCN5L2 inh -14%.
`CCCNC[C@H](O)COc1ccccc1C(=O)CCc1ccccc1` gave GCN5L2 inh 10%[21.4 µM].
Screening Cc1cn(C2OC(COC(=O)c3ccccc3)C(OC(=O)c3ccccc3)C2OC(=O)c2ccccc2)c(=O)[nH]c1=O (stereo not drawn) returned Tb PFK inh 10%, USP2a block -8%, GLS inh -3% and GCN5L2 inh -5%.
Cc1cc2nn(-c3cccc4ccccc34)nc2cc1N was read as Tb PGK inh inactive, Tb PFK inh 1%, USP2a block -1%, GLS inh -3% and GCN5L2 inh -4%.
`COc1ccc(C(=O)n2cnc3ccccc32)cc1` gave Tb PGK inh -10%, Tb PFK inh 1%, USP2a block 0%, GLS inh -3% and GCN5L2 inh 0%.
Screening CC/C=C\C/C=C\C/C=C\CCCCCCCC(=O)O returned Tb PGK inh -3%, Tb PFK inh -2%, USP2a block 0%, GLS inh 22µM* and GCN5L2 inh 10µM*!.
For C#CCOCCOCCOCCNc1nc(N2CCN(C(=O)CCCCCCCCCCNC(=O)[C@H](CCCCN)n3cc(C)nn3)CC2)nc(N2CCN(C(=O)CCCCCCCCCCNC(=O)[C@H](CCCN=C(N)N)n3cc(C[C@@H](C)CC)nn3)CC2)n1 the results were Tb PGK inh 12%, Tb PFK inh inconclusive, USP2a block 11µM*, GLS inh inconclusive and GCN5L2 inh -7%.
`CC(=O)O[C@H]1C[C@@H]2CC[C@@H]3[C@H](CC[C@]4(C)[C@H](OC(C)=O)[C@@H](N5CC[N+](C)(C)CC5)C[C@@H]34)[C@@]2(C)C[C@@H]1N1CC[N+](C)(C)CC1` gave GLS inh -2%.
`O=C(CC1SC(=O)N(c2ccccc2)C1=O)Nc1cccc2ccccc12` (stereo not drawn) gave Tb PGK inh -1%, Tb PFK inh 2%, USP2a block -5%, GLS inh 10µM* and GCN5L2 inh -27%.
CCOC(=O)c1cc(-c2ccc(OC)cc2)n(CCC(=O)NC2CCCCC2)c1C was read as Tb PGK inh 9%, GLS inh -10% and GCN5L2 inh -1%.
Screening CCOc1c2ccc(C(=O)NCc3ccco3)cc2nn1CCOC returned Tb PGK inh inactive, Tb PFK inh -2%, USP2a block 1%, GLS inh -15% and GCN5L2 inh 28µM*.
Screening CCC(C)NC(=O)CSC1=Nc2ccccc2C2=NC(CC(=O)NCc3ccc(F)cc3)C(=O)N12 (stereo not drawn) returned Tb PGK inh -3%, Tb PFK inh -3%, USP2a block 0%, GLS inh 10µM* and GCN5L2 inh -3%.
`O=C(COC(=O)c1cc(NS(=O)(=O)c2cccs2)ccc1O)Nc1ccc(F)c(F)c1F` gave Tb PGK inh -5%, Tb PFK inh -12%, USP2a block -1%, GLS inh 13µM* and GCN5L2 inh -4%.
`Cc1ccc(Nc2c(-c3ccccc3O)nc3cnccn23)cc1` gave Tb PGK inh 7%, Tb PFK inh -5%, USP2a block 2%, GLS inh 7.9µM* and GCN5L2 inh -8%.
`Oc1ccccc1-c1nc2cnccn2c1Nc1ccc(Cl)cc1` gave Tb PGK inh -2%, GLS inh 4% and GCN5L2 inh -10%.
For COc1ccc(-c2cc(C(=O)Nc3c(Cl)cccc3Cl)no2)cc1OC the results were Tb PGK inh -3%, GLS inh 6% and GCN5L2 inh -6%.
`Cc1cc(C)c2oc(-c3ccc(C)c(NC(=O)/C=C/c4ccco4)c3)nc2c1` gave Tb PGK inh 2%, GLS inh 5% and GCN5L2 inh -21%.
For CCOc1ccc(-c2cccc(NS(=O)(=O)c3c(C)cc(C)cc3C)c2)nn1 the results were Tb PGK inh 0%, GLS inh 1% and GCN5L2 inh -4%.
Screening COc1ccc(Nc2cc(O)c3ncccc3c2)cc1 returned Tb PFK inh -5%, USP2a block 3% and GCN5L2 inh -12%.
`COC1=C(OC)C(=O)C(Sc2ccc3ccccc3c2)=CC1=O` gave Tb PGK inh -9% and GLS inh 10µM*.
Screening CSc1ccc(NC(N)=S)cc1 returned Tb PGK inh 1%, Tb PFK inh -3%, USP2a block 0%, GLS inh -2% and GCN5L2 inh -10%.
For CSc1cccc(NC(=O)C2CCN(S(=O)(=O)c3ccc4c(c3)CCCN4C(=O)C3CCC3)CC2)c1 the results were Tb PGK inh 3%, GLS inh 3% and GCN5L2 inh 0%.
